Measurements published in PubChem BioAssay (NCATS).
Results filed as inconclusive are left out. Active and inactive are the calls of the source. The call rests on the fitted dose curve; in most records, active means well fitted inhibition curve with a large enough effect; inconclusive means small, poorly fitted or top-dose-only effect; inactive means no such curve, though single readings can be large or run the other way.

test: Primary qHTS for small molecule stabilizers of the endoplasmic reticulum resident proteome: Secreted ER Calcium Modulated Protein (SERCaMP) assay (AID 1508630); settings: SH-SY5Y GLuc-SERCaMP (Gaussia luciferase released on ER calcium loss) secretion, thapsigargin, luminescence; series mostly up to 38.4 µM
Summary of the method: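 The SH-SY5Y reporter protocol was run at 3 concentrations up to 38.3 uM (primary) or 11 concentrations (follow-up): 16 h compound, 100 nM thapsigargin for 4 h, then extracellular luciferase luminescence.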

Potency, inactive:
CC(C)(O)[C@@H]1CCC[N+]2(C)CCCC[C@H]12 (some centres undefined), COc1ccc(C2c3[nH]c4ccccc4c3CC3C(=O)N(CCc4ccc(OC)c(OC)c4)CC(=O)N32)cc1 (centres undefined), C=C(C(=O)O)[C@@H]1CC[C@@]2(C)CCC[C@](C)(O)[C@@H]2C1, O=C1c2ccccc2-n2c1nc1ccccc1c2=O, Cc1cc2c3c(cccc3n1)C(=O)c1ccccc1-2, COC(=O)C1C(=O)C(C(=O)/C=C/c2ccco2)C(=O)CC1(C)C (centres undefined), COc1ccccc1Oc1coc2cc(O)ccc2c1=O, COc1ccc2c(c1OC)C(=O)N1c3ccccc3C(=O)OC21 (centres undefined), O=c1cc(-c2cc3ccccc3oc2=O)c2ccc(O)cc2o1
